Screens (PubChem)
ERa coact pot: ER-alpha (human) coactivator binding potentiation. P03372. TR-FRET ERalpha-LBD/SRC-Cy5 coactivator binding, 2 h; 100 = basal binding, no effect. coactivator binding (% of control), % at 25.6 µM. 86,000 tested, 1.3% active. AID 639; in the data active means activity above about 200%;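 further: binding measured in presence of low estradiol as agonist stimulus; 0% = peptide alone without receptor and 100% = receptor with peptide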
Target sequence (P03372 whole entry, looked up, the tested form may be a part): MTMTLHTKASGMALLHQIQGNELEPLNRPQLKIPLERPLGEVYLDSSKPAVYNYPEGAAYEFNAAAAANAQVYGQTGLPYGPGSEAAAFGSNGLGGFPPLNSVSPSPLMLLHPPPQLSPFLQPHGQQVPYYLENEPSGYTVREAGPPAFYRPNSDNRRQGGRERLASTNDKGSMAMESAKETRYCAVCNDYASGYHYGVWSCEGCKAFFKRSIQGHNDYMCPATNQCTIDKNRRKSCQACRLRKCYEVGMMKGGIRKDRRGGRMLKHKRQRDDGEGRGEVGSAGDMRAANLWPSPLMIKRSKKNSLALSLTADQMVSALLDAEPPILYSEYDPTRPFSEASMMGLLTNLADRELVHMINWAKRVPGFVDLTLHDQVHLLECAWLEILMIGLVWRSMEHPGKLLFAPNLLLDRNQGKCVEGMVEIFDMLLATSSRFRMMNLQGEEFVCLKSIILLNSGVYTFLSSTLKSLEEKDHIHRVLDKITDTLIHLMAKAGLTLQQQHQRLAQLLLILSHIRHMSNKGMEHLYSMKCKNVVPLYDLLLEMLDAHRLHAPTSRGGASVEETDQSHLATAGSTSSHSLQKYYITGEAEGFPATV
ERa SRC1 inh: blocks coactivator binding to human estrogen receptor alpha | P03372 | TR-FRET ER-alpha LBD / SRC-1 peptide, estradiol-bound | inhibition, % at 25.6 µM | 86,000 tested, 1.7% active | AID 629; in the data active means inhibition above about 50%;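 further: 0% = receptor plus peptide control and 100% = peptide only without receptor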
ERb SRC1 inh: blocks coactivator binding to human estrogen receptor beta; Q92731; TR-FRET ER-beta LBD / SRC1-Cy5 peptide binding; receptor agonist-loaded with 1 µM estradiol; inhibition, % at 25.6 µM; 86,000 tested, 1.3% active;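 active means compounds whose percent inhibition of the receptor-coactivator binding signal exceeds about 50% in the single-dose screen, limit read from the data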;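 further: 0% = receptor plus peptide wells without compound and 100% = peptide-only wells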
EphB4 antag: blocks human EphB4 binding to ephrin-B2 | P54760 | EphB4 LBD / TNYL-RAW-Alexa532 peptide, fluorescence polarization | inhibition, % at 7 µM | 97,000 tested, 0.15% active;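 active means inhibition above the screen-wide mean inhibition plus 3 SD, cut at about 15% in these data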;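 further: 0% = DMSO wells and 100% = excess unlabeled TNYL-RAW peptide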
The depositor's hits bear a star; / = no result shown; [ ] = another dose, or the depositor's remark. Sampled rows, rich in hits. Any-hit rate of the full collection: about 2.8%.

SMILES	ERa coact pot	ERa SRC1 inh	ERb SRC1 inh	EphB4 antag
Cc1ccc(C)c(NC(=S)NC(NC(=O)N(C)C)C(Cl)(Cl)Cl)c1 (stereo not given)	/	/	/	-1
NC(=O)/C(=C/c1ccco1)NC(=O)/C=C/c1ccccc1	/	/	/	-8
O=c1oc2ccc3ccccc3c2cc1-c1nc2ccccc2o1	177	51*[fluorescence artefact?]	27	6
CCOC(=O)COc1c(OC)cc(Cl)cc1C1NC(=O)NC(C)=C1C(C)=O (stereo not given)	88	57*[fluorescence artefact?]	60*[fluorescence artefact?]	5
O=C(c1ccc(C#CC2(O)CCCCC2)cc1)N1CCN(C(c2ccccc2)c2ccccc2)CC1	93	-5	2	5
CCOC(=O)c1cnn(-c2cc(C)c3cc(C)cc(C)c3n2)c1N	109	2	-6	/
Cc1c(C(=O)N2CCCCC2)sc(NC(=O)C23CC4CC(CC(C4)C2)C3)c1C#N	124	3	1	7
COc1ccc(OCC(=O)OCCN2C(=O)c3ccccc3C2=O)cc1	116	59*[fluorescence artefact?]	42	3
COc1cc(C(=O)Nc2ccc(-c3nc4cc(C)ccc4o3)c(O)c2)cc(OC)c1OC	246*	11	16	-1
O=C(N1CCOCC1)N1CCN(Cc2ccccc2)CC1	545*[fluorescence artefact?]	-5	-6	3
Cc1ccccc1OCC(=O)N(Cc1nc(-c2ccccc2)no1)C(C)C	323*[fluorescence artefact?]	-2	-6	0
CN(CC(=O)NCc1ccncc1)S(=O)(=O)c1ccc(F)cc1	88	-7	-6	0
Cn1ncc(N=Cc2ccccc2)c1C(=O)Nc1cccc(Cl)c1	106	-6	-4	0
O=C(Nn1nnnc1Nc1ccccc1)C12CC3CC(CC(C3)C1)C2	112	-7	-1	/
CCOC(=O)Cc1csc(NC(=O)CCN2C(=O)c3ccccc3C2=O)n1	98	2	97*[fluorescence artefact?]	-7
O=C(NCCO)c1ccc(Cl)c(Cl)c1	103	7	-3	/
COc1cc(NCCCC(C)N)c2ncccc2c1 (stereo not given)	4	70*[fluorescence artefact?]	90*[fluorescence artefact?]	-6
O=C1OC(Nc2ccc3c(c2)OCO3)c2ccccc21 (stereo not given)	74	35	52*	0
Cc1ccc(CNC(=O)c2cc3c(C)nc4ccccc4c3o2)cc1	171	57*[fluorescence artefact?]	32	-6
Cc1ccccc1-c1ccc(Nc2ccc(N3CCOCC3)cc2)nn1	7	99*[fluorescence artefact?]	80*[fluorescence artefact?]	-2
CCCCc1ccc(NC(=O)OC)cc1	531*[fluorescence artefact?]	-11	19	/
Cc1ccc(-n2ncc3c(=O)n(CC(=O)N4CCCCCC4)cnc32)cc1	127	-4	4	16*
CC(=O)Nc1ccc2oc(-c3cc(F)c(F)cc3Cl)nc2c1	123	-1	-6	5
COc1ccc(S(=O)(=O)Cc2ccc(C(=O)N3CCc4ccccc4C3)o2)cc1	119	-2	1	1
Cc1ccc(-c2nc3ncccc3o2)cc1NC(=O)Cc1ccc(Cl)cc1	132	52*[fluorescence artefact?]	37	5
SMILES	ERa coact pot	ERa SRC1 inh	ERb SRC1 inh	EphB4 antag
CC(NC(=O)C1CCCN(C(=O)N(C)C)C1)c1ccccc1 (stereo not given)	109	1	8	-1
CCCc1nnc(SCc2ccc(C(=O)OC)o2)n1N	86	-24	-11	39*[fluorescence artefact?]
O=C(Cn1ncc2c(=O)oc3ccccc3c21)Nc1nc2ccccc2s1	429*	6	-4	0
COC(=O)c1cc2c(C)nn(-c3ccccc3)c2s1	246*	21	22	-2
O=C(O)c1ccccc1C1=Nc2ccc(O)cc2Oc2cc(O)ccc21	46	35	62*[fluorescence artefact?]	-4
C=C(C)CSc1nc(N)c(C#N)c(-c2ccc(C)cc2)c1C#N	108	-3	-1	-1
CCOC(=O)N1CCC(n2c(SCC(=O)NCCC3=CCCCC3)nc3ccccc3c2=O)CC1	102	3	9	15*
O=C(CSc1nnnn1-c1ccccc1F)Nc1nc2ccccc2s1	/	/	/	2
CCc1nn2c(=O)cc(CSc3nc4sc5c(c4c(=O)n3C)CCCC5)nc2s1	85	38	53*[fluorescence artefact?]	-2
O=C(CSc1ncnc2c1oc1ccccc12)NCC1CCCO1 (stereo not given)	109	-14	-29	4
O=C(CSc1nnc(-c2ccc(OC(F)F)cc2)o1)NC(=O)NCc1ccco1	112	67*	53*	-1
Cn1cc(NC(=O)c2cc(NC(=O)c3cc(NC=O)cn3C)cn2C)cc1C(=O)NCCC(=N)N	44	61*	71*	/
Clc1ccccc1-c1nnc2sc(-c3ccc4c(c3)OCO4)nn12	111	6	2	3
CCOC(=O)C(CC)(CC)C(=O)/C=C/c1cccc(Br)c1	/	/	/	2
